D2 PAM-1: human D2 receptor positive allosteric modulation. AID 624464. DiscoveRx D2 beta-arrestin cells, luminescence, 90 min; 100% = 57 uM dopamine signal. potentiation, % (concentration not given with the values). P14416. hit rate 0.23% among 360,000; in the data active = potentiation above about 50%; inconclusive = mostly about 30% to 49%
Target sequence (P14416 whole entry, looked up): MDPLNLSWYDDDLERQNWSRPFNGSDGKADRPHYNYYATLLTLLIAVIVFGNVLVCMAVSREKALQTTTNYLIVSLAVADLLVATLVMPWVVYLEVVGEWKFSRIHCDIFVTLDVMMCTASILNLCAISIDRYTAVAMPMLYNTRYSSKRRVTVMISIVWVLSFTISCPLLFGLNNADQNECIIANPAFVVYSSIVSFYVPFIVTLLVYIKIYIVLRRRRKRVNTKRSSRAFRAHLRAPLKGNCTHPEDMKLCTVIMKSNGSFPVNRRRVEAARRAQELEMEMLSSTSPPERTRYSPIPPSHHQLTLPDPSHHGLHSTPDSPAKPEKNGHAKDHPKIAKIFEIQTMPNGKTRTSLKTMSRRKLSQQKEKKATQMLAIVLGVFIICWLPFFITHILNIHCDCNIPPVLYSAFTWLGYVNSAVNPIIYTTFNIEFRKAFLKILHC
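D2 cells co-treated with compound plus 50 nM dopamine (EC20) for 90 min at 37 deg C to detect potentiation. Beta-arrestin recruitment was read as enzyme-fragment luminescence after 1 h at ambient temperature. Full response was set by 57 uM dopamine.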
D2 PAM-2: D2 dopamine receptor (human) potentiation; HEK293 T-REx D2, calcium flux, EC20 dopamine potentiation; P14416; hit rate 0.34% among 340,000; AID 485347; potentiation, % at 10 µM;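 active = potentiation over 3 SD above the plate norm, cut at about 30% in these data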
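Potentiation of an EC20 dopamine calcium response measured kinetically over 180 s, after a preceding 180 s compound-only read flagging agonists. Cells: inducible Hek293 Trex D2 line, 4000/well, cultured overnight at 30 C before dye loading.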
D2 ag-1: agonists of human D2 dopamine receptor. AID 485358. hit rate 0.53% among 340,000. activation, % at 2 µM. P14416. HEK293 T-REx D2 cells, calcium flux agonist mode;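 active = activation over 3 SD above normal in the single-dose calcium agonist read, cut at about 30% in these data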
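Agonism is scored from calcium flux in a force-coupled, inducible HEK293 cell line expressing D2, read kinetically for 180 s after compound addition against dopamine controls.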
D2 ag-2: activates the human D2 dopamine receptor; P14416; DiscoveRx PathHunter D2 beta-arrestin, luminescence, 90 min; 100% = 57 uM dopamine signal; activation, % (no concentration beside the values); hit rate 0.084% among 360,000; AID 624465; in the data active = activation above about 40%; inconclusive = between about 15% and that limit
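Agonist mode: compounds alone added to overnight-plated D2 PathHunter cells for 90 min at 37 C, with 57 uM final dopamine (EC100) defining full response. Beta-arrestin recruitment detected by chemiluminescent reagent, read after 1 h at ambient temperature.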
D2 antag: D2 dopamine receptor (human) antagonism; inhibition, % at 10 µM; HEK293 TREx D2 cells, calcium flux, dopamine EC80; AID 485344; P14416; hit rate 2% among 340,000; in the data active = inhibition above about 30%; inactive = below that, where a call was filed
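Inhibition of EC80 dopamine-driven calcium flux, recorded kinetically, defines activity here; cells are a tetracycline-induced HEK293 T-REx line expressing force-coupled D2.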
D3 arrestin ag: activates human D3 dopamine receptor beta-arrestin recruitment | shares compounds with D2 ag-1 | DiscoveRx D3 beta-arrestin cells, luminescence, 90 min | Potency, µM (top dose mostly 76.9 µM), hits mostly activators | hit rate 4% among 2,300; note: nearly all actives have a fitted effect of over 70% in size
D2 ag-3: counter-screen for D3 agonists: human D2 dopamine receptor agonism; hit rate 5.9% among 2,300; AID 720507; Potency, µM (top dose mostly 76.9 µM), most hits filed as activators; shares compounds with D2 ag-1; DiscoveRx PathHunter D2 beta-arrestin, luminescence, 90 min; response scale: percent relative to full dopamine signal; note: nearly all actives have a fitted effect of over 70% in size
Large screens that a line does not name were inactive (follow-up assays come after a bar, where shown); ! = not confirmed by another sample. Rows were chosen to be rich in hits. Some 2.4% of all compounds tested hit in one or more screens of this group. Unless noted, calls come from the whole dose curve; as a rule, active = well fitted activation curve with a large enough effect; inconclusive = small, poorly fitted or top-dose-only effect; inactive = flat fitted curve, though single readings scatter.

O=c1c2ccccc2[nH]c(=S)n1CCCN1CCN(c2ccccc2F)CC1	D2 ag-1 71, D2 ag-2 inconclusive, D2 antag 81 | D3 arrestin ag inactive | D2 ag-3 inactive
Cc1ccc(NC(=O)N(Cc2c[nH]c3ccccc23)C2CCCCCC2)cc1C	none (no result: D2 PAM-1, D2 ag-2, D2 antag)
Cc1sc2nc(CSCC(=O)N(C)CC(=O)Nc3ccc(F)cc3)[nH]c(=O)c2c1C	none
CC(C)=CC(=O)N1CC[C@@H](N2CCN(c3ccccc3F)CC2)[C@H](O)C1	D2 ag-1 80, D2 ag-2 43, D2 antag 46 | D3 arrestin ag inactive | D2 ag-3 inconclusive
COc1ccccc1CN1CCN(C(=O)c2ccco2)CC1	D2 PAM-1 53, D2 ag-1 80, D2 ag-2 67, D2 antag 85 | D3 arrestin ag inconclusive | D2 ag-3 10µM
O=[N+]([O-])c1ccccc1CN1CCN(c2ncccn2)CC1	D2 ag-1 47 | D3 arrestin ag inactive | D2 ag-3 inactive
O=C(Cn1ncc2c([nH]c3ccccc32)c1=O)NCCCN1CCN(c2ccccc2)CC1	D2 ag-2 inconclusive, D2 antag 103 | D3 arrestin ag inactive | D2 ag-3 inconclusive
CCOC(=O)N1CCC(NCCNC(=O)c2ccccc2)CC1	D2 ag-1 66.0!, D2 antag 50.7 | D3 arrestin ag inactive | D2 ag-3 inactive
Cc1ccccc1OCCN1C(=O)C(=O)c2cccc(C)c21	none
CC(C)CC(C(=O)Nc1ccc2c(c1)OCCO2)N1C(=O)c2ccccc2C1=O (stereo not drawn)	D2 antag 57
Cc1noc(C)c1S(=O)(=O)N1CCCC(C(=O)Nc2ccc(C(C)C)cc2)C1 (stereo not drawn)	none (no result: D2 PAM-1, D2 ag-2, D2 antag)
CSc1cccc(NC(=O)c2cnn(-c3ccc(F)cc3)c2-n2cccc2)c1	none (no result: D2 PAM-1, D2 ag-2, D2 antag)
O=C(NCc1ccc2c(c1)OCO2)Nc1cccc2ccccc12	none
O=C(Cc1csc(Nc2nc(=S)[nH]c3ccccc23)n1)NCCCN1CCN(c2ccccc2F)CC1	D2 ag-1 47, D2 antag 67 | D3 arrestin ag inactive | D2 ag-3 inactive
COC(=O)c1sc2c(c1C)c(=O)n(-c1ccccc1)c(=O)n2CC(=O)Nc1cccc(C)c1	none (no result: D2 PAM-1, D2 ag-2, D2 antag)
Cc1ccc2nc(NCC(=O)O)nc(-c3ccccc3)c2c1	none
CC(C)OC(=O)C(CC(=O)O)NCc1ccccc1 (stereo not drawn)	D2 antag 68 | D3 arrestin ag inactive | D2 ag-3 inactive
Cc1ccc(Cn2c(C(=O)O)c(CNCc3ccc(OC(C)C)cc3)c3ccc(C)cc32)cc1	none (no result: D2 PAM-1, D2 ag-2, D2 antag)
Cn1c(=O)cc(OCC(=O)NCCCN2CCN(c3ccccc3F)CC2)c2ccccc21	D2 PAM-1 inconclusive, D2 ag-1 86, D2 ag-2 45, D2 antag 78 | D3 arrestin ag inactive | D2 ag-3 inconclusive
Cc1ccccc1-c1cc(C(=O)NCC2CC2)nn1CC1CC(c2cccc([N+](=O)[O-])c2)=NO1 (stereo not drawn)	none | D3 arrestin ag inactive | D2 ag-3 inactive
CCNS(=O)(=O)c1ccc2c3c(cccc13)C(=O)N2	D2 ag-1 48 | D3 arrestin ag inactive | D2 ag-3 inactive
CCC(C)NC(=O)Cn1ncc2c(C)n(Cc3ccc(F)cc3)c(C)c2c1=O (stereo not drawn)	none (no result: D2 PAM-1, D2 ag-1, D2 ag-2, D2 antag)
CCOC(=O)[C@@H]1[C@H]2COc3ccc(Br)cc3[C@H]2N2C(=O)N(c3ccc(Br)cc3)C(=O)[C@]12C	none
CCOC(=O)c1c(-c2ccc(Cl)cc2)csc1NC(=O)CNCc1ccco1	D2 ag-1 51 | D3 arrestin ag inactive | D2 ag-3 inactive
CCn1cc(S(=O)(=O)c2ccc(C)cc2C)c(=O)c2cc(F)c(N3CCCC3)cc21	none (no result: D2 PAM-1, D2 ag-2, D2 antag)
Cc1cc(C)c(NC(=O)CSc2nc3ccccc3nc2N2CCCCC2)c(C)c1	none (no result: D2 PAM-1, D2 ag-2, D2 antag)
CCCN(CCC)C(=O)Cn1c(=O)n(-c2ccc(CC)cc2)c(=O)c2ccc(C(=O)NCCc3ccccc3)cc21	none (no result: D2 PAM-1, D2 ag-2, D2 antag)
Nc1c(-c2nc(-c3ccccc3)cs2)c2ccccn2c1C(=O)c1ccc2c(c1)OCO2	none (no result: D2 PAM-1, D2 ag-2, D2 antag)
O=C(Nc1ccnn1C1CCN(CCCC2CCCC2)CC1)c1ccccc1Cl	none
COc1ccc(CN2C(=O)C(C)N(C(=O)c3c(F)cccc3F)c3ccccc32)cc1 (stereo not drawn)	none | D3 arrestin ag inactive | D2 ag-3 inactive
CN(CC(=O)NCc1ccccc1)CC(=O)Nc1ccc(Cl)c(C(F)(F)F)c1	none | D3 arrestin ag inactive | D2 ag-3 inactive
CC(=O)N1c2ccccc2C(C)CC12CCCCC2 (stereo not drawn)	none
Cc1cc(=O)n2nc(N3CCC(C(=O)Nc4ccc(C(C)C)cc4)CC3)sc2n1	none (no result: D2 PAM-1, D2 ag-2, D2 antag)
Cc1ccc(CNC(=O)c2ccc(CS(=O)(=O)c3ccccc3C)o2)cc1	none
COc1ccc(-c2onc(C)c2C)cc1S(=O)(=O)N1c2ccccc2CC1C (stereo not drawn)	none (no result: D2 PAM-1, D2 ag-2, D2 antag)
Nc1ccn(CC(=O)NCCNc2ccc([N+](=O)[O-])cn2)c(=O)n1	none | D3 arrestin ag inactive | D2 ag-3 inactive
O=C(CN1CCN(Cc2ccccc2)CC1)NCCNc1ccc([N+](=O)[O-])cn1	none
CCOc1ccc(NC(C)=O)cc1N	none | D3 arrestin ag inactive | D2 ag-3 inactive
COc1cc(CNCCN2CCOCC2)ccc1OCC(=O)NC(C)(C)C	D2 ag-1 34 | D3 arrestin ag inactive | D2 ag-3 inactive
COc1cccc(OCC(O)CN2CCC(Cc3ccccc3)CC2)c1 (stereo not drawn)	none
CNc1nc(N)c([N+](=O)[O-])c(Nc2cccc(F)c2)n1	none | D3 arrestin ag inactive | D2 ag-3 inactive
O=C(Nc1ccccc1C(F)(F)F)C(O)(c1ccccc1)C1CCCCC1 (stereo not drawn)	none | D3 arrestin ag inactive | D2 ag-3 inactive
COc1cc(Nc2nc3ccccc3c3nnc(C)n23)cc(OC)c1	none (no result: D2 PAM-1, D2 ag-2, D2 antag)
COc1ccccc1/C=N/NC(=O)c1ccc(NC(=O)c2ccccc2Br)cc1	D2 ag-1 63 | D3 arrestin ag inactive | D2 ag-3 inactive
Cc1[nH]c2ccccc2c1CN1CCN(c2ccccn2)CC1	D2 ag-1 51, D2 antag 56 | D3 arrestin ag inactive | D2 ag-3 inactive
COc1ccc(S(N)(=O)=O)cc1C(=O)NCCCN1CCN(c2ccccc2OC)CC1	D2 ag-1 60, D2 antag 77 | D3 arrestin ag inactive | D2 ag-3 inactive

Assay outcomes from PubChem BioAssay.
